CYP2C19 act: activators of human cytochrome P450 2C19; P33261; activation factor at 5 µM; recombinant CYP2C19, luciferin-H EGE luminescence; hits give high values; 0 = fully inhibited enzyme, 1 = untreated enzyme; AID 1025; 96,000 tested, under 10 active;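 active = activation factor of at least 2 at 5 µM in the primary screen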;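 also: 0 = wells with 2.5 mM tranylcypromine and 1 = vehicle-only wells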
Target sequence (P33261 whole entry, looked up): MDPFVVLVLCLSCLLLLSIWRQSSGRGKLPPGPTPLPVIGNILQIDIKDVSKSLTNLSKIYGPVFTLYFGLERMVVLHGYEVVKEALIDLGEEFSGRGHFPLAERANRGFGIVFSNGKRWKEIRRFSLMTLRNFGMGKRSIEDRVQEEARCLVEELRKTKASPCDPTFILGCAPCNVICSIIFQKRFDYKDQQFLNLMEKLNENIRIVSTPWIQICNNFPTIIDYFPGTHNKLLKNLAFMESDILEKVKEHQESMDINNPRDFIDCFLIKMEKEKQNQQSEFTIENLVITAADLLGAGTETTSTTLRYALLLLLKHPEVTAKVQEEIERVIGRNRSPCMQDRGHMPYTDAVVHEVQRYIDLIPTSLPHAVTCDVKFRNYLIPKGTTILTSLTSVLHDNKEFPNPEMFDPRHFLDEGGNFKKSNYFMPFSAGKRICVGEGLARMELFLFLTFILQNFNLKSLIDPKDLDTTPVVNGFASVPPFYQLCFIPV
Measles CPE: protection of cells from measles virus; Measles virus-infected cells, CPE protection, absorbance; protection (pct of control), % at 4 µM; hit rate 1.5% among 140,000; AID 841; in the data active = protection mostly above about 24%, no sharp cut-off; inactive = mostly below about 26%
CYP2C19 inhib: human CYP2C19 inhibition | CYP2C19 Supersomes, luciferin-H EGE luminescence, 30 min | inhibition, % at 5 µM | AID 778 | hit rate 21% among 96,000 | P33261;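 active = CYP2C19 inhibition above a set limit at 5 µM in the primary screen, cut at about 50% in these data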;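 also: plate controls were negative control wells for no effect and 2.5 mM tranylcypromine positive control for full effect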
CYP2C9 inh: inhibitors of human CYP2C9; AID 777; inhibition, % at 5 µM; hit rate 20% among 96,000; CYP2C9 Supersomes, luciferin-H conversion, luminescence; P11712;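 active = blocking of liver enzyme CYP2C9 beyond about 50% at 5 µM, limit read from the data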
CYP2C9 activ: activators of human CYP2C9. P11712. recombinant CYP2C9, luciferin-H conversion, luminescence; hits give high values; factor 1 = untreated enzyme, 0 = blocked. activation factor at 5 µM. hit rate 1.4% among 96,000. AID 1024;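 active = activation factor of 2 or more for CYP2C9 at a 5 µM dose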;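 also: 0 = sulfaphenazole-blocked wells and 1 = vehicle-only wells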
Numbers without * were called inactive; / = no result shown. This is a sample that favours compounds with a hit; in the whole collection about 22% have one here.

SMILES	CYP2C19 act	Measles CPE	CYP2C19 inhib	CYP2C9 inh	CYP2C9 activ
Clc1cccc(OCCN2CCN(CCOc3cccc(Cl)c3)CC2)c1	/	9.0	/	/	/
N=C1C(c2nc(-c3ccc(F)cc3)cs2)=C(O)CN1Cc1ccc(Cl)cc1	0.5	13.7	45.4	53.1*	0.5
CCCC(=O)Nc1c2c(nn1-c1ccc(OC)cc1)CS(=O)(=O)C2	1.1	7.2	-9.9	4.6	1
CCN(C(=O)CSc1nnc(-c2ccccc2Cl)n1C1CCCC1)C1CCS(=O)(=O)C1 (configuration not stated)	1	15.5	2.2	78.8*	0.2
O=C(Nc1ccn(Cc2ccc(Cl)cc2)n1)c1ccc2c(c1)OCO2	0.1	15.0	90.9*	92.5*	0.1
N#Cc1ccc(Sc2nc3ccccc3[nH]2)cc1C#N	0.2	4.4	76.2*	31.3	0.7
COc1cc(-c2nnc(SCC(=O)Nc3ccc4c(c3)OCCO4)o2)cc(OC)c1OC	0.8	10.9	20.9	75.3*	0.2
CCOC(=O)C1=C(CSc2nc3ccccc3s2)NC(=O)NC1c1cccc([N+](=O)[O-])c1 (configuration not stated)	0.7	18.0	34.3	21.7	0.8
Cc1ccnc(SCc2nc3ccccc3s2)n1	0.1	3.0	92.5*	25.8	0.7
CC(C)(C(N)=O)N1CCN(c2ncc(C(F)(F)F)cc2Cl)CC1	0.5	2.5	49.4	12.8	0.9
CNS(=O)(=O)c1ccc(C)c(S(=O)(=O)NC)c1	/	20.9	/	/	/
CCOC(=O)COc1ccc(S(=O)(=O)c2ccc(OCC(=O)OCC)cc2)cc1	1	0.8	4.8	41.5	0.6
O=C(CCN1C(=O)c2ccccc2C1=O)N1CCC(c2ccccc2)C1 (configuration not stated)	0.3	31.4	72.3*	-12.5	1.1
C=C(C)c1cccc(C(C)(C)NC(=O)N(Cc2ccccc2)Cc2ccco2)c1	0.6	3.9	41.9	72.5*	0.3
Cn1c(-c2ccc(Br)cc2)cnc1NCc1cccnc1	0.6	5.6	37.1	23.0	0.8
COc1ccccc1NC(=O)CNC(=O)c1ccccc1	0.3	0.4	65.7*	23.4	0.8
CCOC(=O)c1c(C)[nH]c(C(=O)Nc2ccc3c(c2)OCO3)c1C	0.1	18.5	86.0*	34.5	0.7
CC(=O)c1cc(F)c(N2CCN(CCC#N)CC2)cc1C	/	7.3	/	/	/
Cc1[nH]c2ccc3c(ncn3CCC#N)c2c1C	1	8.6	2.3	10.6	0.9
COC(=O)C(C)Sc1nc2c(c(=O)[nH]c(=O)n2C)n1CCCc1ccccc1 (configuration not stated)	0.7	1.4	29.6	14.7	0.9
CCCn1c(=O)c2ccccc2n2c(SCN3C(=O)c4ccccc4C3=O)nnc12	0.8	/	18.2	-0.2	1
Cc1ccc(C(CC(=O)N2CCCC2)c2ccccc2)c(O)c1C (configuration not stated)	0	3.4	96.4*	96.1*	0
Cc1ccc(C(=O)N/C(=C\c2ccc(Cl)cc2)C(=O)NCC2CCCO2)cc1 (configuration not stated)	/	21.3	/	/	/
CN(C)c1cc[n+](Cc2c(Cl)cccc2Cl)cc1	/	5.4	/	/	/
Cc1[nH]c(=O)[nH]c(=O)c1S(=O)(=O)N1CCCC1	0.9	14.9	10.5	6.3	0.9
SMILES	CYP2C19 act	Measles CPE	CYP2C19 inhib	CYP2C9 inh	CYP2C9 activ
CC(C)CN1C(=O)NC(NC(=O)c2ccco2)(C(F)(F)F)C1=O (configuration not stated)	0.4	3.9	55.5*	16.2	0.8
Cc1nn(CC(=O)Nc2cc(S(=O)(=O)N(C)C)ccc2Cl)c(C)c1[N+](=O)[O-]	/	40.5*	/	/	/
CCCCOc1ccccc1NC(=O)c1ccco1	0.5	1.9	52.0*	0.2	1
C/C(=N/NC(=O)CN1CCN(S(=O)(=O)c2ccc(Br)cc2)CC1)c1cccnc1	/	13.4	/	/	/
Cc1ccc(NC(=O)Cn2c(CCC(=O)O)ccc2-c2cccs2)cc1	1	5.0	0.7	-13.3	1.1
CSc1nnc(-c2cc3ccccc3cc2O)n1C	0.9	6.9	5.9	12.1	0.9
C=C(C)c1cccc(C(C)(C)NC(=O)NCCCn2ccnc2)c1	0	7.7	97.6*	96.3*	0
COc1cccc(C2(CSc3nnc(-c4cc(OC)c(OC)c(OC)c4)o3)OCCO2)c1	0.2	19.5	83.6*	-17.2	1.2
O=C(Nc1ccc2c(c1)OCO2)c1ccc2nc[nH]c2c1	0.2	3.6	80.4*	56.5*	0.4
CCCCN(CCCC)CP(=O)(c1ccccc1)c1ccccc1	0.8	4.7	23.1	19.9	0.8
Cc1nn(C)cc1/C=C(/C#N)C(N)=O	/	7.5	/	/	/
Cc1nc(N2CCN(S(=O)(=O)c3ccccc3)CC2)c2cc(-c3ccccc3)sc2n1	0.9	2.6	8.2	52.6*	0.5
COc1cccc(-n2c(SCC(=O)NCCc3ccccc3)nnc2-c2ccoc2C)c1	0	6.8	98.1*	87.7*	0.1
COC(=O)CCN(C1CCCCC1)S(=O)(=O)c1ccc(S(=O)(=O)N2CCCCC2)cc1	0.9	5.7	7.9	8.0	0.9
CC(C)(C)c1cc(C(c2cccnc2)N2CCN(CCO)CC2)cc(C(C)(C)C)c1O (configuration not stated)	0.2	4.7	79.9*	96.0*	0
Cn1c(=O)oc2cc(S(=O)(=O)N3CCC(C(=O)N4CCN(c5ccccc5)CC4)CC3)ccc21	1.1	1.9	-8.8	-31.2	1.3
CCN(Cc1ccccc1)c1ccc(/C=N/NS(=O)(=O)c2cccc([N+](=O)[O-])c2)cc1	/	7.9	/	/	/
CCCCCCCN1N=C(C)C(C(=O)c2ccccc2)C1=O (configuration not stated)	0.9	4.8	7.8	94.1*	0.1
CCn1c(CNc2ccc(C)cc2C)nnc1SCC(=O)N1CCCc2ccccc21	0.1	4.7	86.4*	41.0	0.6
CCN(CC)c1ccc(NC(=O)CN2C(=O)CSc3ncccc32)c(C)c1	1.2	18.7	-22.0	-15.7	1.2
CSc1ccc(S(=O)(=O)NCCOc2ccccc2C)cc1	0.4	3.3	63.3*	-15.5	1.2
CN1c2ccccc2Oc2c(c(=O)n(C)c(=O)n2C)C1c1cccc([N+](=O)[O-])c1 (configuration not stated)	0.8	17.9	23.0	53.8*	0.5
O=C(O)CP(=O)(c1ccccc1)c1ccccc1	1.1	0.5	-5.0	14.1	0.9
CCOC(=O)C1=C(C)NC(C)=C(C(=O)OCC)C1C(=O)OCC(=O)N1CCc2ccccc21	0.6	6.7	38.2	82.1*	0.2
Cc1onc(-c2ccccc2)c1C(=O)N1CCN(C(=O)c2ccco2)CC1	1	5.6	-4.3	-6.7	1.1
CC(C)(C)SCCNS(=O)(=O)c1ccccc1	1	14.9	-3.3	8.8	0.9
COc1ccccc1NC(=O)c1nn(C)cc1Br	0.6	4.8	38.6	-122.1	2.2*
